Inconclusive results are not listed. Where a call stands in place of a potency, no number is given. Values without a mark were called inactive. Calls of active or inactive are those of the source. Calls come from the whole dose curve; as a rule, active = well fitted cell-killing curve with a large enough effect in the repeat runs; inconclusive = weak or mixed curves, or effect the other way; inactive = flat fitted curve, though single readings scatter.
Assay: Nuclear factor erythroid 2-related factor 2/antioxidant responsive element (Nrf2/ARE) small molecule agonists: qHTS cell viability counter screen in human keratinocytes (AID 1919968); note: nearly all actives have a fitted effect of over 55% in size
Details: KeratinoSens HaCaT ARE cells viability, CellTiter-Fluor, 24 h; series mostly up to 92.4 µM
Description: U.S. Tox21 Program National Center for Advancing Translational Sciences [NCATS] Division of Preclinical Innovation [DPI] U.S. Environmental Protection Agency [EPA] National Institutes of Environmental Health Sciences [NIEHS] National Toxicology Program [NTP] U.S. Food and Drug Administration [FDA] Tox21 Assay Overview: Oxidative stress has been implicated in the pathogenesis of a variety of diseases ranging from cancer to neurodegeneration. The antioxidant response element (ARE) signaling pathway plays an important role in the amelioration of oxidative stress. The KeratinoSens (Givaudan, Switzerland) is an in vitro test method which quantifies luciferase induction as a measure of activation of Keap1-Nrf2-antioxidationt/electrophile response element (ARE) dependant pathway in HaCaT human keratinocytes stably transfected with a selectable plasmid. The KeratinoSens assay is a cell-based assay with a reporter cell line to detect potential skin sensitizers by their ability to induce the Nrf2/ARE-response. The activation of the report gene under culture conditions can be detected by ONE-Glo Luciferase Assay System (Promega, Madison, WI). This cell line has been used to screen the Tox21 10K compound library to identify agonists that induce oxidative stress. The cytotoxicity of the Tox21 compound library against the KS-ARE cell line was tested in parallel by measuring the cell viability using CellTiter- Fluor assay system (Promega, Madison, WI) in the same wells.
Tox21 Assay Protocol Summary: HaCaT derived cell line KeratinoSens were dispensed at 1,500 cells/5uL/well in 1536-well white wall/solid bottom plates using a Multidrop Combi (ThermoFisher Scientific, Waltham, MA) dispenser. After the assay plates were incubated at 37 C/5% CO2 for 5 h, 23 nL of compounds dissolved in DMSO, positive controls or DMSO only was transferred to the assay plate by a pintool workstation (Kalypsys, San Diego, CA). The plates were incubated at 37 C/5% CO2 for 23 h, followed by addition of 1uL/well of CellTiter-Fluor reagent into the assay plates using a Flying Reagent Dispenser (Aurora Discovery, San Diego, CA) for cell viability readout that measures cytotoxicity. After 1 h incubation at 37 C/5% CO2 the fluorescence intensity was measured using a ViewLux (PerkinElmer, Shelton, CT) plate reader.
Potency is the fitted concentration of half-maximal effect.

For `NNC(=O)CP(=O)(c1ccccc1)c1ccccc1`, which Potency is on record?
Its Potency is “inactive”.

With `OCC1CC=CCC1` (stereo not given) as the molecule, how does the Potency read?
The Potency was “inactive”.

With `Cc1ccc(Cl)cc1N` as the molecule, how does the Potency read?
Its Potency is “inactive”.

For `CN(C)CCCN1c2ccccc2Sc2ccc(Cl)cc21`, which Potency is on record?
The Potency was 54.5 µM (active).

Which Potency does the source give for `O=c1[nH]nc(-c2ccc([N+](=O)[O-])o2)o1` here?
The Potency was “inactive”.

Which Potency does the source give for `CC[N+](C)(CC)CC` here?
The Potency was “inactive”.

For `C=C[Si](OCC)(OCC)OCC`, which Potency is on record?
The Potency was “inactive”.

With `Cc1cc(CCN2CCN(c3nsc4ccccc34)CC2)cc2c1NC(=O)CC2(C)C` as the molecule, how does the Potency read?
Its Potency is 48.6 µM (active).

For `O=S1(=O)CCCC1`, which Potency is on record?
The Potency was “inactive”.

Which Potency does the source give for `COc1ccc(S(=O)(=O)Nc2nnc(CC(C)C)s2)cc1` here?
The Potency was “inactive”.

With `O=C1CCc2ccc(OCCCCN3CCN(c4cccc(Cl)c4Cl)CC3)cc2N1` as the molecule, how does the Potency read?
The Potency was 21.1 µM (active).

Which Potency does the source give for `CCCC[N+](C)(CCCC)CCCC` here?
Its Potency is “inactive”.

For `COc1ccc2cc(CCC(C)=O)ccc2c1`, which Potency is on record?
The Potency was “inactive”.

Which Potency does the source give for `CCCCCC/C=C\CCCCCCCC(=O)O` here?
Its Potency is “inactive”.

With `CN1CCC(=C2c3ccccc3Sc3ccccc32)CC1` as the molecule, how does the Potency read?
Its Potency is “inactive”.

Which Potency does the source give for `CN(C)[C@@H]1C(=O)C(C(N)=O)=C(O)[C@@]2(O)C(=O)C3=C(O)c4c(O)ccc(Cl)c4[C@@H](O)[C@H]3C[C@@H]12` here?
Its Potency is “inactive”.

With `CSCC[C@H](NC(=O)[C@H](Cc1c[nH]c2ccccc12)NC(=O)CCNC(=O)OC(C)(C)C)C(=O)N[C@@H](CC(=O)O)C(=O)N[C@@H](Cc1ccccc1)C(N)=O` as the molecule, how does the Potency read?
Its Potency is “inactive”.

With `COC(C)(C)OC` as the molecule, how does the Potency read?
Its Potency is “inactive”.

Which Potency does the source give for `C=Cc1c(C)c2cc3[nH]c(cc4nc(cc5nc(cc1[nH]2)C(C)=C5CCC(=O)O)C(CCC(=O)O)=C4C)c(C)c3C=C` here?
Its Potency is “inactive”.

Which Potency does the source give for `CCCCCCCC/C=C\CCCCCCCC(=O)OC(CO)CO` here?
The Potency was “inactive”.

Which activity change, negative = cytotoxicity does the source give for `O=C(O)c1ccccc1Nc1cc(Cl)ccc1C(=O)O` here?
Its activity change, negative = cytotoxicity is 0.544% [at 19 µM].

Which Potency does the source give for `Cc1ccc2c(Br)cc(Br)c(O)c2n1` here?
Its Potency is “inactive”.

Which Potency does the source give for `N#CCCOCCC#N` here?
Its Potency is “inactive”.

With `CCCCCCCC/C=C\CCCCCCCC(=O)OCCO` as the molecule, how does the Potency read?
Its Potency is “inactive”.

With `C=C(C)CS(=O)(=O)O` as the molecule, how does the Potency read?
The Potency was “inactive”.

For `Brc1cc(Br)c(Oc2cc(Br)c(Br)cc2Br)cc1Br`, which Potency is on record?
Its Potency is “inactive”.

For `CC(COc1ccccc1)NN` (stereo not given), which Potency is on record?
Its Potency is “inactive”.

Which Potency does the source give for `CC(=O)[C@H]1[C@H](C#N)C[C@H]2[C@@H]3CC=C4C[C@@H](O)CC[C@]4(C)[C@H]3CC[C@@]21C` here?
Its Potency is “inactive”.

For `CN(C)C(C)(C)CO`, which Potency is on record?
Its Potency is “inactive”.

For `Cc1nc2ccc(CN(C)c3ccc(C(=O)N[C@@H](CCC(=O)O)C(=O)O)s3)cc2c(=O)[nH]1`, which Potency is on record?
The Potency was “inactive”.

Which Potency does the source give for `CC(C)(C)CC(C)(C)N` here?
The Potency was “inactive”.

With `CCOc1ccc(OCC)c(Cl)c1` as the molecule, how does the Potency read?
The Potency was “inactive”.

With `C=CCOCC(O)CS(=O)(=O)O` (stereo not given) as the molecule, how does the Potency read?
The Potency was “inactive”.

For `O=C(O)c1ccc2cc(C(=O)O)ccc2c1`, which Potency is on record?
Its Potency is “inactive”.

For `C[C@@H]1C[C@H]2[C@@H]3C[C@H](F)C4=CC(=O)C(Cl)=C[C@]4(C)[C@@]3(F)[C@@H](O)C[C@]2(C)[C@@]1(O)C(=O)CO`, which Potency is on record?
The Potency was “inactive”.

For `C[C@@H]1C[C@H]2[C@@H]3CCC4=CC(=O)C=C[C@]4(C)[C@@]3(F)[C@@H](O)C[C@]2(C)[C@@]1(O)C(=O)COC(=O)c1ccncc1`, which Potency is on record?
Its Potency is “inactive”.

With `Nc1c(I)cc(I)c(C(=O)N(CCC(=O)O)c2ccccc2)c1I` as the molecule, how does the Potency read?
The Potency was “inactive”.

With `O=C1[C@@H]2[C@H]3CC[C@H](C3)[C@@H]2C(=O)N1CCCCN1CCN(c2ncccn2)CC1` as the molecule, how does the Potency read?
The Potency was “inactive”.

For `c1ccc(-c2nc3ccccc3[nH]2)cc1`, which Potency is on record?
Its Potency is “inactive”.

With `Nc1ccc(N)c2ccccc12` as the molecule, how does the Potency read?
Its Potency is 27.3 µM (active).
